Reference: the supplement of paper PMC10849652
About 7,900 targets were measured; listed, in parts, are those with a hit and a random draw of the rest. About 0.6% of all pairs of compound and target were hits.

Assays:
Experiment in all cases: log2 fold change, soluble protein after heating vs DMSO (PISA); higher = thermal stabilisation; K562 cells, 10 uM, 30 min; active = over 0.2 and 3.5 SD of the protein, either way, in both replicates (recomputed)
bafetinib = compound: Cc1ccc(NC(=O)c2ccc(CN3CC[C@H](N(C)C)C3)c(C(F)(F)F)c2)cc1Nc1nccc(-c2cncnc2)n1 [bafetinib]
In short: (§1)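 Soluble protein was defined as the supernatant after 21,000xg for 90 min. It came from K562 cells at 2×10^6 cells/mL given 10 μM compound for 30 min, heated in aliquots for 3 min across 48°C-58°C, pooled, and extracted in PBS with 0.5% NP-40 at 4°C, and was quantified by TMTpro 16plex LC-MS/MS with equalised channel sums. Thermal stability against control samples, from duplicates, is reported as log2 fold change.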

[1] = compound: Cc1cccc(CC(=O)N2CCc3c2ccc(-c2cn(C)c4ncnc(N)c24)c3F)n1
In short: as §1

nilotinib = compound: Cc1cn(-c2cc(NC(=O)c3ccc(C)c(Nc4nccc(-c5cccnc5)n4)c3)cc(C(F)(F)F)c2)cn1 [nilotinib]
In short: as §1

[2] = compound: Cc1nc(Nc2n[nH]c3c2CN(C(=O)N[C@H](CN(C)C)c2ccccc2)C3(C)C)c2sccc2n1
In short: as §1

dasatinib = compound: Cc1nc(Nc2ncc(C(=O)Nc3c(C)cccc3Cl)s2)cc(N2CCN(CCO)CC2)n1 [dasatinib]
In short: as §1

[3] = compound: Cc1ncc(-c2ccnc(Nc3ccc(S(C)(=O)=O)cc3)n2)n1C(C)C
In short: as §1

[4] = compound: Cn1cc(-c2ccc3c(c2)CCN3C(=O)Cc2cccc(C(F)(F)F)c2)c2c(N)ncnc21
In short: as §1

[5] = compound: Cn1cc(-c2ccc3nnc(C(F)(F)c4ccc5ncccc5c4)n3n2)cn1
In short: as §1

tipifarnib = compound: Cn1cncc1[C@@](N)(c1ccc(Cl)cc1)c1ccc2c(c1)c(-c1cccc(Cl)c1)cc(=O)n2C [tipifarnib]
In short: as §1

mubritinib = compound: FC(F)(F)c1ccc(/C=C/c2nc(COc3ccc(CCCCn4ccnn4)cc3)co2)cc1 [mubritinib]
In short: as §1

[6] = compound: NC(=O)Nc1cc(-c2cccc(F)c2)sc1C(=O)N[C@H]1CCCNC1
In short: as §1

[7] = compound: NC(=O)c1cnc(N[C@@H]2CCCC[C@@H]2N)nc1Nc1cccc(-n2nccn2)c1
In short: as §1

[8] = compound: NC1(c2ccc(-c3nc4ccn5c(=O)[nH]nc5c4cc3-c3ccccc3)cc2)CCC1
In short: as §1

[9] = compound: NCC(=O)Nc1ccc(-n2nc(C(F)(F)F)cc2-c2ccc3c(ccc4ccccc43)c2)cc1
In short: as §1

entinostat = compound: Nc1ccccc1NC(=O)c1ccc(CNC(=O)OCc2cccnc2)cc1 [entinostat]
In short: as §1

vorinostat = compound: O=C(CCCCCCC(=O)Nc1ccccc1)NO [vorinostat]
In short: as §1

citarinostat = compound: O=C(CCCCCCNC(=O)c1cnc(N(c2ccccc2)c2ccccc2Cl)nc1)NO [citarinostat]
In short: as §1

silmitasertib = compound: O=C(O)c1ccc2c(c1)nc(Nc1cccc(Cl)c1)c1ccncc12 [silmitasertib]
In short: as §1

[10] = compound: O=C1NC(=O)C(c2cnc3ccccn23)=C1c1cn2c3c(cc(F)cc13)CN(C(=O)N1CCCCC1)CC2
In short: as §1

[11] = compound: c1cc(OCCN2CCCCC2)cc(-c2n[nH]c3ccc(-c4nnc[nH]4)cc23)c1
In short: as §1

Measured: log2 fold change

SLC25A38 (UniProt Q96DW6)
inactive: bafetinib -0.08 | [1] -0.03 | nilotinib -0.03 | [2] 0.023 | dasatinib 0.143 | [3] -0.114 | [4] 0.022 | [5] 0.019 | tipifarnib 0.043 | mubritinib 0.052 | [6] 0.035 | [7] -0.068 | [8] -0.21 | [9] 0.06 | entinostat -0.049 | vorinostat -0.096 | citarinostat 0.02 | silmitasertib 0.069 | [10] -0.022 | [11] -0.028

SRSF4 (UniProt Q08170)
active: [2] -0.602
inactive: bafetinib 0.215 | [1] -0.064 | nilotinib 0.013 | dasatinib 0.109 | [3] 0.028 | [4] -0.166 | [5] -0.14 | tipifarnib 0.127 | mubritinib -0.109 | [6] -0.059 | [7] 0.036 | [8] 0.196 | [9] 0.03 | entinostat -0.002 | vorinostat -0.02 | citarinostat -0.028 | silmitasertib -0.005 | [10] 0.206 | [11] -0.228

SMARCA5 (UniProt O60264)
inactive: bafetinib -0.052 | [1] 0.001 | nilotinib -0.019 | [2] -0.152 | dasatinib -0.052 | [3] 0.002 | [4] -0.088 | [5] -0.112 | tipifarnib -0.022 | mubritinib 0.184 | [6] -0.084 | [7] -0.121 | [8] -0.095 | [9] -0.01 | entinostat 0.097 | vorinostat 0.204 | citarinostat -0.094 | silmitasertib 0.028 | [10] -0.034 | [11] 0.03

SUCLG1 (UniProt P53597)
active: mubritinib -0.273
inactive: bafetinib -0.065 | [1] -0.01 | nilotinib -0.077 | [2] 0.029 | dasatinib -0.025 | [3] -0.008 | [4] 0.027 | [5] 0.078 | tipifarnib -0.008 | [6] -0.037 | [7] -0.077 | [8] -0.106 | [9] -0.059 | entinostat 0.012 | vorinostat 0 | citarinostat 0.043 | silmitasertib -0.037 | [10] -0.073 | [11] -0.049

SLC27A4 (UniProt Q6P1M0)
Chain of UniProt Q6P1M0 (Q6P1M0 whole entry, looked up): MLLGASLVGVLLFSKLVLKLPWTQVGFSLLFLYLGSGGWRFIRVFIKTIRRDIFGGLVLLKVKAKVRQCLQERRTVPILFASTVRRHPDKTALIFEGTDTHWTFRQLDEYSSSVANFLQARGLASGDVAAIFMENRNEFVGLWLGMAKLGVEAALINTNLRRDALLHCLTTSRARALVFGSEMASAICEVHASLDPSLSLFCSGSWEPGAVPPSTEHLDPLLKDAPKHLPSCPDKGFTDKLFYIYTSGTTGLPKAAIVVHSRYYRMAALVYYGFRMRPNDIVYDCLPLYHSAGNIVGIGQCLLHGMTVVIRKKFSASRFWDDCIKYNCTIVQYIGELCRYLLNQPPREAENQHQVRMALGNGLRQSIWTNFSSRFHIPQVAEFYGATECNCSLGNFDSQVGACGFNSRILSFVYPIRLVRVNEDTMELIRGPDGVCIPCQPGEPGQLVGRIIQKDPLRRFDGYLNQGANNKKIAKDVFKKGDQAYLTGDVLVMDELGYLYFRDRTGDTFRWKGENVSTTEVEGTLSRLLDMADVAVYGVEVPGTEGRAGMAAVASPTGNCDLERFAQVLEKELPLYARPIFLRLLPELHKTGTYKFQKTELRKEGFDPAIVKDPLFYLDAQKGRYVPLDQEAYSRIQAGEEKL
inactive: bafetinib -0.026 | [1] 0.022 | nilotinib -0.098 | [2] -0.101 | dasatinib -0.113 | [3] 0.011 | [4] 0.003 | [5] 0.009 | tipifarnib 0.124 | [6] -0.086 | [7] -0.043 | [8] -0.034 | [9] 0.016 | entinostat -0.024 | vorinostat 0 | citarinostat 0.043 | silmitasertib 0.022 | [10] -0.073 | [11] -0.1
active: mubritinib 0.598

SPG21 (UniProt Q9NZD8)
active: [7] 0.305
inactive: bafetinib 0.158 | [1] -0.129 | nilotinib -0.173 | [2] -0.06 | dasatinib -0.087 | [3] 0.171 | [4] 0.022 | [5] 0.027 | tipifarnib -0.115 | mubritinib -0.042 | [6] 0.072 | [8] -0.054 | [9] 0.123 | entinostat 0.004 | vorinostat 0.013 | citarinostat -0.001 | silmitasertib -0.013 | [10] -0.104 | [11] 0.007

TFAM (UniProt Q00059)
Chain of UniProt Q00059 (Q00059 whole entry, looked up): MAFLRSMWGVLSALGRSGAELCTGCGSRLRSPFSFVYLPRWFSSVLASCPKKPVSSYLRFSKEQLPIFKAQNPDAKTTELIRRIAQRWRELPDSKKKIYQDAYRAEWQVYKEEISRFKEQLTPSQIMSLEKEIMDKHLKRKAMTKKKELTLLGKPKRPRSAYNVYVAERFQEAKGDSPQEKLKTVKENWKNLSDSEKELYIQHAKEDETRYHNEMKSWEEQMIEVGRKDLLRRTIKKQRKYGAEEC
inactive: bafetinib 0.034 | [1] 0.013 | nilotinib -0.025 | [2] 0.023 | dasatinib 0.077 | [3] 0.003 | [4] -0.048 | [5] -0.038 | tipifarnib 0.039 | mubritinib -0.068 | [6] -0.079 | [7] -0.006 | [8] 0.085 | [9] 0.011 | entinostat -0.035 | vorinostat 0.005 | citarinostat -0.151 | silmitasertib 0.011 | [10] 0.06 | [11] -0.115

SRP72 (UniProt O76094)
Chain of UniProt O76094 (O76094 whole entry, looked up): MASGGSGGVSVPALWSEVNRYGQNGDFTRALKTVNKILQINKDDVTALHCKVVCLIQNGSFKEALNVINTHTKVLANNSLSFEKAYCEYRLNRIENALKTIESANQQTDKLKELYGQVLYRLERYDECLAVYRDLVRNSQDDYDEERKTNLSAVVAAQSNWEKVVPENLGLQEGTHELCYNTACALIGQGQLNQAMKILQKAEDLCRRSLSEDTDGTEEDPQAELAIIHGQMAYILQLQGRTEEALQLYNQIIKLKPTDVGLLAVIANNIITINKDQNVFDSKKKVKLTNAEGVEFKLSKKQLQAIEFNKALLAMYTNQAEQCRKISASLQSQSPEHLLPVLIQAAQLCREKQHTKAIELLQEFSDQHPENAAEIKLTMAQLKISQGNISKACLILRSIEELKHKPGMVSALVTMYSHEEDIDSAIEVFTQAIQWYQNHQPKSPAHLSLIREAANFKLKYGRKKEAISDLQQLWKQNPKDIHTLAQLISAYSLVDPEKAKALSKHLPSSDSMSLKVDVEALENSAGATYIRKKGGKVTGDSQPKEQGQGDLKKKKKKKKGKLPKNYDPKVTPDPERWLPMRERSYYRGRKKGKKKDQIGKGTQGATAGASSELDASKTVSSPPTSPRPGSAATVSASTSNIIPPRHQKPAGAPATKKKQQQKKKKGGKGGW
inactive: bafetinib 0.05 | [1] 0.048 | nilotinib -0.117 | [2] -0.03 | dasatinib -0.186 | [3] 0.108 | [4] -0.052 | [5] -0.052 | tipifarnib -0.148 | mubritinib -0.036 | [6] -0.088 | [7] -0.054 | [8] -0.082 | [9] -0.128 | entinostat 0.069 | vorinostat 0.103 | citarinostat 0.095 | silmitasertib 0.042 | [10] 0.105 | [11] -0.129

TBK1 (UniProt Q9UHD2)
active: [2] 0.911
inactive: bafetinib -0.035 | [1] -0.024 | nilotinib -0.114 | dasatinib -0.096 | [3] 0.012 | [4] 0.055 | [5] -0.002 | tipifarnib -0.103 | mubritinib -0.038 | [6] 0.196 | [7] 0 | [8] -0.086 | [9] -0.118 | entinostat 0.055 | vorinostat -0.025 | citarinostat 0.064 | silmitasertib 0.057 | [10] -0.014 | [11] -0.029

SMPD4 isoform 4 (UniProt Q9NXE4)
inactive: bafetinib -0.031 | [1] 0.122 | nilotinib -0.1 | [2] -0.076 | dasatinib -0.037 | [3] 0.025 | [4] 0.098 | [5] 0.04 | tipifarnib -0.016 | mubritinib 0.148 | [6] -0.008 | [7] -0.075 | [8] -0.141 | [9] -0.059 | entinostat 0.033 | vorinostat 0.084 | citarinostat -0.039 | silmitasertib 0.085 | [10] 0.012 | [11] 0.268

SNRNP27 (UniProt Q8WVK2)
inactive: bafetinib -0.015 | [1] -0.079 | nilotinib 0.087 | dasatinib 0.045 | [3] -0.064 | [4] -0.078 | [5] 0.031 | tipifarnib 0.032 | mubritinib 0.059 | [6] 0.022 | [7] -0.015 | [8] -0.034 | [9] -0.043 | entinostat -0.024 | vorinostat -0.008 | citarinostat -0.003 | silmitasertib 0.06 | [10] 0.038 | [11] -0.025
active: [2] -0.487

ST6GAL1 (UniProt P15907)
Chain of UniProt P15907 (P15907 whole entry, looked up): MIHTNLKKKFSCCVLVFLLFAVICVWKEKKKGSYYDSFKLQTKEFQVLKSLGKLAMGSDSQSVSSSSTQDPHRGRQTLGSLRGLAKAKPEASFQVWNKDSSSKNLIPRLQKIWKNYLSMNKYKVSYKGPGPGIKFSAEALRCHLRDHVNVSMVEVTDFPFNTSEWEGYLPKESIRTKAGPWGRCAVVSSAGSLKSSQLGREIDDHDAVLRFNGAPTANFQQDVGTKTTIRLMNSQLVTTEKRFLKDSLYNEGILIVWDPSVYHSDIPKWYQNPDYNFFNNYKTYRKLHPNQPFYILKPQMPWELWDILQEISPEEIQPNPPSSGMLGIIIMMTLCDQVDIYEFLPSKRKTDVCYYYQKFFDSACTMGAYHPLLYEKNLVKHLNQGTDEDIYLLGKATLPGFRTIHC
inactive: bafetinib 0.001 | [1] 0.029 | nilotinib 0.168 | [2] -0.048 | dasatinib 0.131 | [3] -0.001 | [4] 0.007 | [5] -0.02 | tipifarnib 0.128 | mubritinib -0.023 | [6] -0.101 | [7] 0.089 | [8] -0.079 | [9] -0.004 | entinostat -0.106 | vorinostat -0.045 | citarinostat 0.025 | silmitasertib 0.024 | [10] 0.017 | [11] -0.064

SRRM2 (UniProt Q9UQ35)
Chain of UniProt Q9UQ35 (Q9UQ35 whole entry, looked up): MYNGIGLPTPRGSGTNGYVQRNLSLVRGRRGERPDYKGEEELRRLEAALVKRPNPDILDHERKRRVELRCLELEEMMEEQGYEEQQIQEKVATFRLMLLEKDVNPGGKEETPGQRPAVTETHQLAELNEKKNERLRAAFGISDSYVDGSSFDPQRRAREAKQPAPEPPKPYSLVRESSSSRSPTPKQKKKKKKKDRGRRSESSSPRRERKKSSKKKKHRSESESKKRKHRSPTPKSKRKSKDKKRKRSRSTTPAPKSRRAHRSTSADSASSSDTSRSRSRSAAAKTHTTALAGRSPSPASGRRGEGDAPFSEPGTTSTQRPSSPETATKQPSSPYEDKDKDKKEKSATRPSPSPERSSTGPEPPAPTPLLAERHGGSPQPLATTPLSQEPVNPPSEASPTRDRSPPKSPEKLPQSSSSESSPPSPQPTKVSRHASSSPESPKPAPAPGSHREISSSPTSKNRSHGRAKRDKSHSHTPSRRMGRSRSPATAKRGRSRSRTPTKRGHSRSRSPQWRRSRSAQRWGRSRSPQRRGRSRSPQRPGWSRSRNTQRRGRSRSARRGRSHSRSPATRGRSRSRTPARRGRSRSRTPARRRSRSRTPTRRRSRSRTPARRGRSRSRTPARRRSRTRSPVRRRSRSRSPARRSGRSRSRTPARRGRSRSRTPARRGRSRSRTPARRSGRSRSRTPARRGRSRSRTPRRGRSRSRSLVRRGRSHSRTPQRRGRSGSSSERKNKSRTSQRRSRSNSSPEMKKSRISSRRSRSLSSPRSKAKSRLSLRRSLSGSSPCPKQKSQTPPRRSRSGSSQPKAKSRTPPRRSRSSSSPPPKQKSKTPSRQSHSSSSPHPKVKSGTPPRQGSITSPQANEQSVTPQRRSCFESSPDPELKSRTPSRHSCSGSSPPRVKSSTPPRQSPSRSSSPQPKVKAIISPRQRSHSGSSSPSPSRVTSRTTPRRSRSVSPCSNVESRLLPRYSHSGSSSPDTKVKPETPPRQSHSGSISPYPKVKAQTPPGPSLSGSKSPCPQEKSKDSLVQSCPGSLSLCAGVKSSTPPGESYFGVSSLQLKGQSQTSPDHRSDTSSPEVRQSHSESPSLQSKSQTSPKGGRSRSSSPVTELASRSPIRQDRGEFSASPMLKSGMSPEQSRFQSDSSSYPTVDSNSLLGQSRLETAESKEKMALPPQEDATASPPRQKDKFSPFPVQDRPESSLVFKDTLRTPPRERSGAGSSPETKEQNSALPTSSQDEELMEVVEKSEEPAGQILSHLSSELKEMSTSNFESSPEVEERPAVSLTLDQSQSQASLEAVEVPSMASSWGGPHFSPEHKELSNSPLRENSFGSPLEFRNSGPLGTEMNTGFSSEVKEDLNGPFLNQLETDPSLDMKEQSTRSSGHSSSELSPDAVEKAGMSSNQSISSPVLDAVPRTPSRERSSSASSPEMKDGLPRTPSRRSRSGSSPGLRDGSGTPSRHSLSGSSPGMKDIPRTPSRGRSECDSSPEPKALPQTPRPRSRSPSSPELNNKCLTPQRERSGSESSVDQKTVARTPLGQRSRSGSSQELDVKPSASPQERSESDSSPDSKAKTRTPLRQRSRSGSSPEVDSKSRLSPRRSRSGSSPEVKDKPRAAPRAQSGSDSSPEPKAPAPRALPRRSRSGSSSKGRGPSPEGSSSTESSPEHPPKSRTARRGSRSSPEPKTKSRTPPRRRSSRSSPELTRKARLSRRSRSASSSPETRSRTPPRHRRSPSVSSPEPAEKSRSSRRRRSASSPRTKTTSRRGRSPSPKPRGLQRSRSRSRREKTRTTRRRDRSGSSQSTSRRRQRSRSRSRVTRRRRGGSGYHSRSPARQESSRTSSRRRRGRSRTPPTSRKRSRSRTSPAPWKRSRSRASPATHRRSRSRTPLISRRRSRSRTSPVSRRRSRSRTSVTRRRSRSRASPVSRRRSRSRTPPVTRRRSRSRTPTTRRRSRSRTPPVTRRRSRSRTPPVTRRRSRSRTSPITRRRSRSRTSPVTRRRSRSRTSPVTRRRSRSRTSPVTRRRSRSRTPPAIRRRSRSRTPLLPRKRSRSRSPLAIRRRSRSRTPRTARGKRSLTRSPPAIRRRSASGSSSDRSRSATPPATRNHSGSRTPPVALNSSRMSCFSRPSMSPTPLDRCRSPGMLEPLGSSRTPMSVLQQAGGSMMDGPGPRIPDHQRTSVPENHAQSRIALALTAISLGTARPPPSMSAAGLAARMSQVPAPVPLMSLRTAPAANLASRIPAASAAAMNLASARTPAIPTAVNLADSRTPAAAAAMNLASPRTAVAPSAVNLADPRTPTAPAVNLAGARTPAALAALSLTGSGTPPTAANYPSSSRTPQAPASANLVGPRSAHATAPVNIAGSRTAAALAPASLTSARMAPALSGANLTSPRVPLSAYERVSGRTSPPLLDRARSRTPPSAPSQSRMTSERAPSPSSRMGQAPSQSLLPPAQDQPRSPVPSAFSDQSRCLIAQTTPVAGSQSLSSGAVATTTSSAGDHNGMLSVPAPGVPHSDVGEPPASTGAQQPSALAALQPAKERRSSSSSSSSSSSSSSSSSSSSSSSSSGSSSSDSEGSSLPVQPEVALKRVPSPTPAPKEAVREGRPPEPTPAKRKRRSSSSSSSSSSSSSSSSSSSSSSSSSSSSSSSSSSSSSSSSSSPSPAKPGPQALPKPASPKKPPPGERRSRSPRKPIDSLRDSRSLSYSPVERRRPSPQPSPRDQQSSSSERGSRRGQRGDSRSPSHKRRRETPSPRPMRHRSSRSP
inactive: bafetinib 0.068 | [1] 0.044 | nilotinib 0.02 | dasatinib 0.079 | [3] -0.261 | [4] 0.048 | [5] 0.022 | tipifarnib 0.077 | mubritinib 0.035 | [6] -0.004 | [7] -0.055 | [8] 0.005 | [9] -0.036 | entinostat 0.025 | vorinostat 0.226 | citarinostat 0.071 | silmitasertib -0.141 | [10] -0.225 | [11] -0.25
active: [2] -0.936

ST3GAL2 (UniProt Q16842)
Chain of UniProt Q16842 (Q16842 whole entry, looked up): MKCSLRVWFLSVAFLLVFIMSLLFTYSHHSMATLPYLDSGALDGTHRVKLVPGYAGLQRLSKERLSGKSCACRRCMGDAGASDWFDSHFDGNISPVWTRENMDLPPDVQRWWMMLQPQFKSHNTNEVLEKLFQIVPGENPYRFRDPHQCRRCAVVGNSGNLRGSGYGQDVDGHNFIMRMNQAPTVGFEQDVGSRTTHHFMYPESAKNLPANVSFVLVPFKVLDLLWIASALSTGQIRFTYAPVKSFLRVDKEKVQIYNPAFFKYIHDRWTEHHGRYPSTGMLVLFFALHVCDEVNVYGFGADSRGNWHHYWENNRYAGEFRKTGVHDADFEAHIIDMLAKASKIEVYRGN
inactive: bafetinib 0.092 | [1] -0.008 | nilotinib 0.191 | [2] -0.042 | dasatinib 0.179 | [3] 0.081 | [4] -0.039 | [5] -0.022 | tipifarnib 0.076 | mubritinib -0.026 | [6] -0.066 | [7] 0.101 | [8] -0.04 | [9] 0.008 | entinostat -0.028 | vorinostat -0.013 | citarinostat 0.008 | silmitasertib -0.003 | [10] -0.016 | [11] -0.05

SNX6 (UniProt Q9UNH7)
inactive: bafetinib -0.132 | [1] 0.138 | nilotinib -0.214 | [2] 0.012 | dasatinib -0.176 | [4] 0.094 | [5] 0.019 | tipifarnib -0.045 | mubritinib 0.058 | [6] -0.027 | [9] 0.007 | entinostat 0.075 | vorinostat 0.15 | citarinostat 0.064 | silmitasertib -0.142 | [10] -0.003 | [11] -0.087
active: [3] -0.47 | [7] -0.376 | [8] -0.403

SLC25A36 (UniProt Q96CQ1)
inactive: bafetinib -0.049 | [1] -0.003 | nilotinib -0.01 | [2] 0.182 | dasatinib -0.136 | [3] -0.138 | [4] 0.033 | [5] -0.004 | tipifarnib -0.075 | mubritinib -0.078 | [6] 0.131 | [7] 0.035 | [8] 0.015 | [9] -0.123 | entinostat 0.036 | vorinostat 0.003 | citarinostat 0.063 | silmitasertib 0.106 | [10] 0.027 | [11] 0.028
